These results are taken from PubChem BioAssay AID1578 (Sanford-Burnham Center for Chemical Genomics, 2009).

Out of some 290,000 compounds screened, about 3,000 (1%) were called active. This excerpt belongs to a sample that is enriched for actives. A number with no mark means an inactive call. No stated cut-off is given here; in the data, active means inhibition mostly above about 36% (no sharp cut-off); inactive means mostly below about 34%.

The nature of this test: inhibition of NOD1-driven NF-kB reporter – cell-based, luminescence, uHTS, primary screen (AID 1578).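 Further: HEK-293T reporter cells stimulated with the NOD1 agonist gamma-tri-DAP.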 As to conditions: NOD1-driven NF-kB luciferase reporter cells, at 4 µM, hits give high values. In general terms: Reporter assays use an easily measured gene product as a stand-in for the process of interest.
Usually inhibition stands for the relative decrease from the control value, in per cent. Regarding `Cc1c(CCC(C)C)c(=O)n2c([nH]c3ccccc32)c1C#N`, the inhibition is 91.2% (active).

For `Cc1cc(C(=O)CSc2cccc[n+]2[O-])c(C)n1-c1ccc(OC(F)F)cc1`, the inhibition was 2.7%. For `COCCn1c(=S)[nH]c2cc(C(=O)N3CCN(c4cccc(Cl)c4)CC3)ccc2c1=O` the value was 13.3%; for `O=C(NCCCN1CCCC1)[C@H](CSCc1ccccc1)N1Cc2ccccc2C1=O`, -6.7%.

As for `O=C(c1ccc([N+](=O)[O-])cc1)N1CCSC1c1ccccc1` (stereo not given), the inhibition is -13.8%. As for `O=c1[nH]c(CSc2ncnc3sc(-c4ccccc4)cc23)nc2ccccc12`, the inhibition is 6.6%. Next, `CCc1nnc(NC(=O)c2ccc(NC(=O)C(C)C)cc2)s1`: -39.9%; `CCCN(CC(=O)Nc1ccc(NC(C)=O)cc1)CC(=O)Nc1ccc(F)c(F)c1F`: -20.3%; `COc1ccc(/C=N/NC(=O)CCOc2ccccc2C)cc1OC`: 62.5% (active). For `CCc1nnc(NC(=O)CC23CC4CC(CC(Br)(C4)C2)C3)s1` the value was -2.7%. Next, `CCN(CC)CCn1c(NC(=O)c2ccccc2O)nc2ccccc21`: 19%; `Cc1ccccc1NC(=O)COC(=O)C1(C)CC1(Cl)Cl` (stereo not given): -11.4%. Turning to `Cc1ccc(CNC(=O)CCS(=O)(=O)c2cc3c(cc2Cl)NC(=O)CO3)o1`, the inhibition was -10.7%. Next, `COc1cccc(NC(=O)Cn2nc(Cc3cccnc3)c3ccccc3c2=O)c1`: -18.3%. Regarding `CCCCCCCCCCCCCCCC[n+]1cccc2ccccc21`, the inhibition was 37.4%.

On to `O=C1NN(c2ccccc2)C(=O)/C1=C/c1ccc(Sc2cccc3ccccc23)o1`, for which the inhibition is 74.7% (active). Next, `COCCCn1c(SCc2ccc(OC)cc2)nc2cc(OC)c(OC)cc2c1=N`: -11.5%.

In the case of `CN1c2cccc3cccc(c23)N(C)C1(C)C`, the inhibition was 9.4%.

Turning to `Nc1nc(SCC(=O)Nc2ncc(C(F)(F)F)cc2Cl)n[nH]1`, the inhibition is 65.2% (active).

As for `Cc1cc(C(=O)NC2CC(C)(C)Cc3c2cnn3-c2ccccc2C)c(C)o1` (stereo not given), the inhibition is -10.6%. For `O=C(Cc1ccc(-c2ccccc2)cc1)NNC(=S)NCc1ccco1` the value was 41.4% (active); for `COc1ccccc1CN(Cc1nc2ccccc2c(=O)[nH]1)S(=O)(=O)c1ccc(C)cc1`, -16.5%; for `COc1ccc(C(=O)O/N=C2\CCCc3nonc32)cc1`, -0.9%. For `CC(=O)Nc1ccc(C2=NNC(=Nc3ccc(S(=O)(=O)N4CCOCC4)cc3)SC2)cc1` the value was -12.4%.

Regarding `C(=N\Nc1nc2ccccc2[nH]1)/c1ccccc1`, the inhibition is -71.3%. Take `Cc1nc(C)c(-c2csc(Nc3ccc(N)cc3)n2)s1`: the inhibition is 16.7%. For `CC(Oc1ccc(Cl)cc1Cl)c1nc(-c2ccc(NC(=O)c3ccco3)cc2)no1` (stereo not given) the value was -12.3%; for `CCN(CC)S(=O)(=O)c1ccc(F)cc1`, 71.7% (active); for `CCOC(=O)C1=C(C)N(C)C(=S)NC1c1ccc(Cl)cc1Cl` (stereo not given), -11.6%. Next, `CC(C)(C)c1ccc(C(=O)Nc2ccc(Oc3cccnc3)nc2)cc1`: 29%; `COCCOC(=O)C1=C(C)Nc2cc(=O)[nH]c(=O)n2C1c1cccc([N+](=O)[O-])c1` (stereo not given): 5%. For `CC1COc2ccccc2N1C(=O)c1ccccc1Cl` (stereo not given), the inhibition was 4.6%.

Turning to `CCOc1ccc2nc(SCC(=O)Nc3ccc4c(c3)OCO4)sc2c1`, the inhibition was 67.3% (active).

As to `COc1cc2c(cc1OC)CN(C(=O)CSc1nc(N)c(C#N)cc1C#N)CC2`, the inhibition was 6.8%.

For `O=C(c1ccc(Cl)c(S(=O)(=O)N2CCCCC2)c1)N1CCCCC1`, the inhibition is -30.5%.

Regarding `O=[N+]([O-])c1cc(S(=O)(=O)NCCN2CCOCC2)ccc1Sc1nnnn1-c1ccccc1`, the inhibition was 46.1%.

In the case of `O=C(/C=C/c1ccccc1)Nc1cc(C(=O)O)cc(C(=O)O)c1`, the inhibition is -46.3%. As for `COC(=O)C1CCN(Cc2cn(-c3ccccc3)nc2-c2ccc3c(c2)OCO3)CC1`, the inhibition is -55.9%. Next, `CCOc1ccc2nc(C)cc(Nc3ccc(N4CCOCC4)cc3)c2c1`: -31.4%; `CCCCN(C)C(=O)Cn1nc(-c2ccc(Cl)cc2)ccc1=O`: -9.3%; `O=c1c2ccccc2ncn1-c1ccc2c(c1)OCCO2`: 26.3%. Next, `O=c1[nH]c(CCl)nc2cc(-c3ccc(Cl)cc3)sc12`: 92.6% (active).

As to `CCC(=O)Nc1nc2ccccc2n1CCN(C)C`, the inhibition was -15.3%. Regarding `O=C(NC1=NCCS1)c1cc(-c2cccc(Br)c2)nc2ccccc12`, the inhibition was -10.6%. For `Cc1[nH]n(-c2ccccc2)c(=O)c1C=Nc1cccc2cccnc12` the value was 45.4%. For the compound `COc1cc(/C=C(\C#N)C(=O)Nc2ccccc2)ccc1OCCN1CCOCC1`, the inhibition was -28.7%.

For `CCOc1cccc(NC(=O)C2CC(=O)N(C)C(=Nc3ccccc3)S2)c1` (stereo not given), the inhibition was 5.5%.

`CCn1c(SCC(=O)N2CCc3ccccc3C2)nc2sc(C)c(C)c2c1=O`: the inhibition was 20.4%. For `CCOC(=O)N1CCN(C(=O)c2cc3cc(OC)c(OC)cc3[nH]2)CC1` the value was -3.4%.

Consider `CC(=O)c1c(C)[nH]c(C(=O)OCC(=O)Nc2ccc([N+](=O)[O-])cc2Cl)c1C`, for which the inhibition was -9%. For `O=C(CN1C(=O)c2ccccc2C1=O)Oc1ccc(Cl)cc1` the value was -14.3%; for `COc1ccc(C(=O)N(CCc2ccccc2)Cc2ccccc2)c(OC)n1`, -5.7%. Regarding `O=C(CSc1ncnc2c1oc1ccccc12)NCc1ccco1`, the inhibition is 72.8% (active). As for `CCOC(=O)c1c(NC(=O)CSc2nnc(C)c(=O)[nH]2)sc2c1CCCC2`, the inhibition was 11.2%. For the compound `Cc1cc(OCC(=O)Nc2ccncc2)ccc1Cl`, the inhibition was 27.1%. On to `COc1ccc(Oc2ccc(N/C=C3\CCCC3=O)cc2)cc1`, for which the inhibition is -29.4%. For `c1ccc(C2[C@H]3CN(Cc4cccnc4)[C@H](c4ccccc4)C34CC2(c2ccccc2)C4)cc1` (stereo not given in full) the value was -5.1%; for `CCCCNc1nc2ccccc2n1CC(=O)Nc1ccc2c(c1)OCCO2`, -11.5%; for `Cc1ccc(NC(=O)Cn2ncc3c([nH]c4ccccc43)c2=O)cc1Cl`, 1.5%. Regarding `CNC(=O)COC(=O)[C@@H](Nc1ccc(S(=O)(=O)N2CCOCC2)cc1[N+](=O)[O-])C(C)C`, the inhibition was -8.1%. As for `Cc1ccsc1/C=N/Nc1ccc(C(=O)O)cc1`, the inhibition is -2.3%. For `COC(=O)/C(=N/Nc1ccccc1)N1CCCc2ccccc21` the value was -10.5%; for `CCCCCc1c(C)c(C#N)c2nc3ccccc3n2c1-n1ccnc1C`, 15.8%; for `O=S(=O)(c1ccccc1)N1CCC2(CC1)CO2`, 75.5% (active). As for `COc1ccc(N(CC(=O)Nc2cc([N+](=O)[O-])ccc2C)S(C)(=O)=O)cc1OC`, the inhibition is 1.1%. Regarding `Cc1sc(NC(=O)c2ccccc2)c(C(=O)c2ccccc2)c1C`, the inhibition is 14.5%. As for `CN(C)S(=O)(=O)c1ccc(N2CCCC2)c(C(=O)Nc2ccccc2N2CCOCC2)c1`, the inhibition is -0.9%. For `CCOc1cccc(CNc2ccc(O)cc2)c1OCc1ccc(Cl)cc1Cl` the value was 7.6%; for `CCN(CCCNC(=O)CN1C(=O)COc2ccccc21)c1cccc(C)c1`, 14.9%; for `CCOc1cc(/C=N/O)ccc1OCc1ccc([N+](=O)[O-])cc1`, -20.2%.

Take `C=CCNC(=S)N/N=C/c1ccc(-c2ccc(Br)cc2)o1`: the inhibition is -6.5%. Next, `COc1ccccc1NC(=O)c1ccccc1Nc1ccccc1`: -5.4%; `CCCCn1c(SCC(=O)N2CCOCC2)nc2ccccc2c1=O`: -11.7%. Next, `CNc1ccccc1C(=O)OCC(C)=O`: -41.6%.

`O=C(CCCC1=NS(=O)(=O)c2ccccc2N1)Nc1ccccc1`: the inhibition is -7.6%. For `CC(=O)c1cc(C#N)c(NCc2ccccc2)nc1C` the value was -40.7%; for `CCOC(=O)C1CCCN(C2=NC(=O)/C(=C/c3ccc(OC)cc3)S2)C1` (stereo not given), -6.7%; for `O=C(Nc1ccc2oc(-c3cccnc3)nc2c1)c1ccc(Br)o1`, -16.5%. For the compound `O=C(Nc1nc(-c2ccccc2)cs1)c1ccc(N2CCOCC2)c([N+](=O)[O-])c1`, the inhibition is 104% (active). For `CC(C)N(C(=O)COC(=O)c1ccc(Cl)nc1)C(C)C` the value was -35.6%; for `O=[N+]([O-])c1cc(CN2CCCC2)c2cccnc2c1O`, 2.2%; for `CCCCCn1c(=O)[nH]c2cc(C(=O)N3CCN(CC)CC3)ccc2c1=O`, -4%. Next, `O=C(O)c1ccc(Oc2c(C(F)(F)F)oc3cc(O)ccc3c2=O)cc1`: -31.7%.

On to `CCC(C)NC(=O)Cn1cc2c(n1)CCC(C)C2` (stereo not given), for which the inhibition is 7.9%. For `COc1cc(/C=C(\NC(C)=O)C(=O)NC(C)(C)CC(C)(C)C)ccc1OC(C)=O` the value was -17.3%; for `NC(=O)C1CCN(C(=O)c2ccc3c(c2)S(=O)(=O)c2ccccc2C3=O)CC1`, 1.2%; for `CCN1CCN(C(=O)Cn2nc(C)c3sc4ccccc4c3c2=O)CC1`, -12.8%.

In the case of `CCN(CC)c1ccc(C(=O)n2cnc3ccccc32)cc1`, the inhibition was 38.7% (active).

Regarding `Cc1ccc2c(c1)Oc1ccc(NC(=O)CCl)cc1C(=O)N2`, the inhibition was 103% (active). Next, `NC(=O)N/N=C/c1c(O)ccc2oc3c(c12)CCCC3`: -15.5%; `COc1cc(/C=N\NC(=O)c2ccc(-c3ccccc3)cc2)ccc1OCC(N)=O`: -24.5%. Next, `Cc1cccc(Cn2c(O)c(N=NC(=S)Nc3ccccc3F)c3ccccc32)c1`: 14.6%. For `COc1ccc(CNc2nc(Cl)c(C#N)s2)cc1`, the inhibition was 3.8%. Next, `NS(=O)(=O)c1cccc(NC(=O)COC(=O)CCSc2ccccc2)c1`: -26.8%; `Nc1c(S(=O)(=O)O)cc(NC(=O)c2ccccc2)c2c1C(=O)c1ccccc1C2=O`: 11.8%.
